# Measured values taken from PubChem BioAssay AID624305 (National Center for Advancing Translational Sciences (NCATS), 2012).
# Results filed as inconclusive are left out. Where a call stands in place of a potency, no number is given. The source made the active and inactive calls. Calls follow the shape of the dose curve; as a rule, active = well fitted activation curve with a large enough effect; inconclusive = small, poorly fitted or top-dose-only effect; inactive = no such curve, though single readings can be large or run the other way.
# Assay: qHTS assay for re-activators of p53 using a Luc reporter: Hit Validation; also: nearly all actives have a fitted effect of over 75% in size
# Settings: p53-responsive luciferase reporter cells, luminescence, H1299 line expressing heat-sensitive Ala138Val p53; series mostly up to 46.1 µM
# Summary of the method: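 Hit confirmation with a 1:5 dilution series, at 37 deg C for 24 hrs, in H1299 cells co-expressing temperature-sensitive p53-A138V and p53-responsive luciferase. Nocodazole served as control; luminescence read after 10 min with detection reagent.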
# Potency is read from the fitted curve at half-maximal effect.
row,Compound,Potency
1,CC(=O)c1ccc(NC(=O)CCc2nnc3ccc(NCc4ccco4)nn23)cc1,11.6 µM (active)
2,CN(C)/C=N/c1cnc(C(=O)c2ccc(Cl)cc2)n1C,2.59 µM (active)
3,COc1cccc(/C=N/NC(=O)CCc2n[nH]c(=O)[nH]c2=O)c1O,inactive
4,COc1ccc(N2C(=O)CC(Cc3ccc(Br)cc3)C2=O)cc1 (configuration not stated),inactive
5,O=C(N/N=C/c1sc(=O)[nH]c1-[n+]1ccc2ccccc2c1)c1ccccc1[O-],inactive
6,Cc1ccc2c(c1)CCCN2C(=O)Nc1ccc2c(c1)OCO2,inactive
7,CCc1cc(C(=O)c2ccc(C)cc2)c(NC(=O)CCl)s1,inactive
8,N#C/C(=C\c1ccc(OCc2ccc(Br)cc2)cc1)C(=O)Nc1cccc(C(=O)O)c1,2.91 µM (active)
9,CCOC(=O)N1CCN(S(=O)(=O)c2ccc(C(=O)NNc3nc4c(C)cc(C)cc4s3)cc2)CC1,inactive
10,O=C(COc1ccc(F)cc1Cl)NC1CCCCCC1,7.31 µM (active)
11,CCOC(=O)c1c(NC(=O)C2COc3ccccc3O2)sc2c1CCN(Cc1ccccc1)C2 (configuration not stated),inactive
12,Cc1ccc(C(=O)OCC(=O)NCC2COc3ccccc3O2)cc1 (configuration not stated),inactive
